# From PubChem BioAssay (EPA / NIEHS)
# Several values for one entry are separate records, joined by “and”; a condition that tells them apart may be missing. Equal values may be shown once. Some compounds were tested as several samples or in several runs, with calls that do not always agree. Activity calls are given as the source filed them. How the source made its calls: active means hit-call score of the fitted dose curve at least 0.9, where 1 is the maximum; inactive means score below 0.9.
# Legend:
# [1] = ATG_CRE_CIS: Attagene CIS-FACTORIAL HepG2 Assay for human cAMP Responsive Element (CRE) binding protein 3 (AID 2282926); details: HepG2 CRE cis-reporter, Attagene multiplexed mRNA; actives raise or lower the signal
# In short: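 We dosed HepG2 cells bearing multiple cis-promoter reporter units for 24 h and measured reporter mRNA by RT-PCR with capillary electrophoresis detection. Bidirectional concentration-response fitting used DMSO as negative control.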
# [2] = ATG_CMV_CIS: Attagene CIS-FACTORIAL HepG2 Assay for human CMV (Internal Marker) (AID 2282928); details: HepG2 CMV promoter reporter, transcription factor profiling; actives raise or lower the signal;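 further: endpoint acts as a background internal control marker rather than a target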
# In short: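 After transient transfection of HepG2 with reporter transcription units driven by cis-regulatory promoters, cells receive test chemical for 24 h. Labeled reporter amplicons, digested with HpaI, are sized and quantified by capillary electrophoresis against DMSO.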
# [3] = ATG_DR4_LXR_CIS: Attagene CIS-FACTORIAL HepG2 Assay for human Liver X Receptor (LXR), DR4 submotif (AID 2282929); details: HepG2 Attagene DR4 cis-reporter, mRNA transcription; actives raise or lower the signal
# In short: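 Cells were transfected with multiple reporter transcription units, exposed to chemicals for 24 hours, then lysed for RNA. Reporter mRNA induction was measured by RT-PCR with capillary electrophoresis detection and fitted in both directions relative to DMSO.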
# [4] = target: Aryl hydrocarbon receptor (Homo sapiens) (UniProt P35869); assay: ATG_Ahr_CIS: Attagene CIS-FACTORIAL HepG2 Assay for human Aryl Hydrocarbon Receptor (Ahr) (AID 2282930); details: HepG2 AhR cis-factorial reporter transcription; actives raise or lower the signal
# Chain of Aryl hydrocarbon receptor (Homo sapiens) (P35869 whole entry, looked up): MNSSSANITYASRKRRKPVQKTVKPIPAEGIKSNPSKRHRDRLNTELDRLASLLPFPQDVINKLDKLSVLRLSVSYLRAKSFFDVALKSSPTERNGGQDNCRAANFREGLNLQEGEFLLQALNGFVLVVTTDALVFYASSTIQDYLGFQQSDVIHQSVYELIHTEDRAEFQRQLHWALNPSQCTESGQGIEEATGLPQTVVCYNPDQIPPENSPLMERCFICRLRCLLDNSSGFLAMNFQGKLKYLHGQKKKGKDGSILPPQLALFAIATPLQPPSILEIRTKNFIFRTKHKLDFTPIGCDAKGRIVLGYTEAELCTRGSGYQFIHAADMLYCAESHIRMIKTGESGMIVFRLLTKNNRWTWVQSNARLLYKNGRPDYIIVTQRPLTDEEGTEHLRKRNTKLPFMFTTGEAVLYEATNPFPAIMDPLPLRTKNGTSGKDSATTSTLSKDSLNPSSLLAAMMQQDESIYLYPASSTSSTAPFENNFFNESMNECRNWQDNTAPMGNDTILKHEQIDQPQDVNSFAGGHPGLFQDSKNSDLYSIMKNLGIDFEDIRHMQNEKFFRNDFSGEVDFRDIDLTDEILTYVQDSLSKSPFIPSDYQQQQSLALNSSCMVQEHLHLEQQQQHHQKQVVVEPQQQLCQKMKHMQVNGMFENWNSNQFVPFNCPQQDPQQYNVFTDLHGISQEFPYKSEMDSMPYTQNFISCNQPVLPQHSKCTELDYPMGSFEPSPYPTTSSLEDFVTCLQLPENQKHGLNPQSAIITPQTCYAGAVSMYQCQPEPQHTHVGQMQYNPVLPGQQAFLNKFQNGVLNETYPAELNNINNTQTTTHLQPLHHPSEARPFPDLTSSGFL
# In short: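 HepG2 cells transiently transfected with cis-element-driven multiplexed reporter units; endogenous AhR activity read as reporter mRNA 24 h after dosing, via RT-PCR, 6-FAM labelling, HpaI digestion and capillary electrophoresis. Bidirectional fit relative to DMSO.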
# [5] = ATG_AP_1_CIS: Attagene CIS-FACTORIAL HepG2 Assay for human Activator Protein 1 (AP-1) (AID 2282931); details: HepG2 Attagene cis-factorial AP-1 reporter mRNA; actives raise or lower the signal
# In short: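 Endogenous transcription-factor activity in human HepG2 liver cells is read through a cis-promoter reporter transcript, sampled 24 h after dosing. Detection uses RT-PCR with capillary electrophoresis; values come from bidirectional fitting relative to DMSO.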
# [6] = ATG_AP_2_CIS: Attagene CIS-FACTORIAL HepG2 Assay for human Activator Protein 2 (AP-2) (AID 2282932); details: HepG2 AP-2 cis-reporter, Attagene transcription factor profiling; actives raise or lower the signal
# In short: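 Multiplexed mRNA reporter assay in HepG2: cis-regulated units report endogenous factor activity after 24 h treatment. Fluorescence from capillary electrophoresis of RT-PCR products gives the signal, with DMSO as baseline.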
# [7] = ATG_BRE_CIS: Attagene CIS-FACTORIAL HepG2 Assay for human Bone Morphogenetic Protein (BMP) Response Element (BRE) (AID 2282933); details: HepG2 BMP response element reporter, Attagene transcription factor profiling; actives raise or lower the signal
# In short: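 Transient MRTU transfection of human HepG2 liver cells; 24 h compound treatment; total RNA isolated, reverse-transcribed, PCR-amplified, 6-FAM labelled, HpaI-cut, capillary electrophoresis. DMSO = negative control/baseline, bidirectional fit.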
# [8] = target: Retinoic acid receptor alpha (Homo sapiens) (UniProt P10276); assay: ATG_DR5_RAR_CIS: Attagene CIS-FACTORIAL HepG2 Assay for human Retinoic Acid Receptor Alpha (RARE), DR5 submotif (AID 2282934); details: HepG2 Attagene cis-factorial RARE DR5 reporter, mRNA; actives raise or lower the signal
# Chain of Retinoic acid receptor alpha (Homo sapiens) (P10276 whole entry, looked up): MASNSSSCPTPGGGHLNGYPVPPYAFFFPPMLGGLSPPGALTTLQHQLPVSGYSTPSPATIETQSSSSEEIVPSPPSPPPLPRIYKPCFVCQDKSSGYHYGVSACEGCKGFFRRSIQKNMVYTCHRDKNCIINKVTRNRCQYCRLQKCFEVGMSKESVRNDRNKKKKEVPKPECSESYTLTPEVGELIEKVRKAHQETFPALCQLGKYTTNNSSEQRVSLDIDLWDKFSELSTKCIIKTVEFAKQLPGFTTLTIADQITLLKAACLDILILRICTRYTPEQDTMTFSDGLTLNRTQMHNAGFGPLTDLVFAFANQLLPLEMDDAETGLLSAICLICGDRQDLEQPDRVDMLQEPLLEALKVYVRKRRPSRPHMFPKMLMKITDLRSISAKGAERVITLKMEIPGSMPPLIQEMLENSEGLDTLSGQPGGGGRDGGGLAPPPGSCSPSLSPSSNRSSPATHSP
# In short: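 HepG2 cells transiently transfected with multiplexed reporter units; DR5 cis-element drives reporter through endogenous transcription factors. After 24 h dosing, reporter mRNA quantified by RT-PCR, fluorescent labeling, HpaI digestion and capillary electrophoresis; bidirectional fitting versus DMSO.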
# [9] = target: Transcription factor E2F1 (Homo sapiens) (UniProt Q01094); assay: ATG_E2F_CIS: Attagene CIS-FACTORIAL HepG2 Assay for human E2F Transcription Factor 1 (AID 2282935); details: HepG2 Attagene cis-reporter, E2F reporter RNA transcripts; actives raise or lower the signal
# Chain of Transcription factor E2F1 (Homo sapiens) (Q01094 whole entry, looked up): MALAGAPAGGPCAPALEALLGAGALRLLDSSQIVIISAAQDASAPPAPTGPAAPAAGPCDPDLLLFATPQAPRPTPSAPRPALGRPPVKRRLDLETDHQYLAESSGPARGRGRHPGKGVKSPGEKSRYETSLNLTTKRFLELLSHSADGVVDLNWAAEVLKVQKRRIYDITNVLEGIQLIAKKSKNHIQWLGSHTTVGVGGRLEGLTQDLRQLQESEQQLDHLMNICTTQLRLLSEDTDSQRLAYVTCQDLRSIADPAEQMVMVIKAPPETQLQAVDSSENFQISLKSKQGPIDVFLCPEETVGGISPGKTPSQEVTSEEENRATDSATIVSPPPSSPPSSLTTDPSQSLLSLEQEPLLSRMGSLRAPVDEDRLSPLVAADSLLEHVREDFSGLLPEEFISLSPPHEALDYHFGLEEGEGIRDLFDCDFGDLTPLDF
# In short: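 Measures reporter transcript levels via RT-PCR with capillary electrophoresis detection in HepG2 cells harboring cis-regulated reporter units; 24 h post-dose; bidirectional curve fitting with DMSO as baseline.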
# [10] = ATG_E_Box_CIS: Attagene CIS-FACTORIAL HepG2 Assay for human Enhancer Box (E-box) (AID 2282936); details: HepG2 E-box cis-reporter transcription, actives raise or lower the signal
# In short: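 First, HepG2 cells receive multiple cis-regulated reporter constructs by transient transfection. Next, chemicals are applied for 24 h. Finally, reporter mRNA is quantified via RT-PCR and capillary electrophoresis, with DMSO as baseline.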
# [11] = ATG_M_61_CIS: Attagene CIS-FACTORIAL HepG2 Assay for M61 Transcription Factor (Internal Marker) (AID 2282937); details: HepG2 Attagene CIS-FACTORIAL M61 internal marker reporter; actives raise or lower the signal
# In short: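 Cells were transfected with reporter units under cis-regulatory promoters, treated with chemicals for 24 h, then lysed for RNA. Reporter transcripts were quantified by RT-PCR and capillary electrophoresis, and activity was fitted bidirectionally against DMSO.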
# [12] = ATG_EGR_CIS: Attagene CIS-FACTORIAL HepG2 Assay for human Early Growth Response 1 (EGR1) (AID 2282938); details: HepG2 Attagene CIS-FACTORIAL EGR reporter mRNA; actives raise or lower the signal
# In short: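 Endogenous TF activity in HepG2 liver cells was gauged through cis-promoter reporter constructs transiently transfected. After 24 h dosing, reporter mRNA was quantified by RT-PCR and capillary electrophoresis, and curves fitted in both directions versus DMSO.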
# [13] = ATG_M_19_CIS: Attagene CIS-FACTORIAL HepG2 Assay for M19 Transcription Factor (Internal Marker) (AID 2282939); details: HepG2 Attagene CIS-FACTORIAL M19 internal marker reporter; actives raise or lower the signal
# In short: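 Transfect HepG2 with MRTU reporter library → dose chemical, 24 h → isolate total RNA, reverse-transcribe with oligo(dT) → PCR, 6-FAM label, HpaI cut (2 h, 37 C) → capillary electrophoresis. Bidirectional fit vs DMSO.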
# [14] = ATG_ERE_CIS: Attagene CIS-FACTORIAL HepG2 Assay for Estrogen Response Element (ERE) (AID 2282940); details: HepG2 ERE cis-reporter, Attagene RNA transcript; actives raise or lower the signal
# In short: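 Transient MRTU transfection of human HepG2; cis-element promoters; 24 h dosing; total RNA → RT (oligo dT) → PCR → 6-FAM primer extension → HpaI digest → CE fluorescence. Bidirectional fit, DMSO baseline.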
# [15] = ATG_Ets_CIS: Attagene CIS-FACTORIAL HepG2 Assay for human Erythroblast Transformation Specific (ETS) (AID 2282941); details: HepG2 ETS cis-reporter transcription, actives raise or lower the signal
# In short: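 Human HepG2 hepatoma cells were transiently transfected with promoter-driven reporter constructs and treated for 24 hours. Reporter transcripts were quantified by RT-PCR with fluorescent primer extension; bidirectional curve fitting used DMSO as reference.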
# [16] = target: Hepatocyte nuclear factor 3-beta (Homo sapiens) (UniProt Q9Y261); assay: ATG_FoxA2_CIS: Attagene CIS-FACTORIAL HepG2 Assay for human Forkhead box A2 (FOXA2) (AID 2282942); details: HepG2 cis-reporter transcription factor activity, 24 h; actives raise or lower the signal
# Chain of Hepatocyte nuclear factor 3-beta (Homo sapiens) (Q9Y261 whole entry, looked up): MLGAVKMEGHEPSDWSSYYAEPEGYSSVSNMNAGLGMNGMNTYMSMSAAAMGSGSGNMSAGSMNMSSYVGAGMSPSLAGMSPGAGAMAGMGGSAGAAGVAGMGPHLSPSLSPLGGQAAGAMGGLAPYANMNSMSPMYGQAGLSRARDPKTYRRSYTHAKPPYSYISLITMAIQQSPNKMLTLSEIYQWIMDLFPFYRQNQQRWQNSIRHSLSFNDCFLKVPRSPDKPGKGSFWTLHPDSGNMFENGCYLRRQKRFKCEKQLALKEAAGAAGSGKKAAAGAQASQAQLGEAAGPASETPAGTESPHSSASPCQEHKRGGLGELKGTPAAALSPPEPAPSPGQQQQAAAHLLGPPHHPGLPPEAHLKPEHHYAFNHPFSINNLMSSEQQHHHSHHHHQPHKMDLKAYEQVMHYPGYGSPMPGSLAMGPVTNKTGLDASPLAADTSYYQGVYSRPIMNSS
# In short: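 Endogenous transcription factor activity was read in HepG2 cells carrying transiently transfected cis-promoter reporter units. After 24 h dosing, reporter mRNA was quantified by RT-PCR and capillary electrophoresis, and values fitted bidirectionally versus DMSO.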
# [17] = ATG_FoxO_CIS: Attagene CIS-FACTORIAL HepG2 Assay for human Forkhead box O (FoxO) (AID 2282943); details: HepG2 Attagene cis-reporter, FoxO element, mRNA; actives raise or lower the signal
# In short: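 HepG2 cells transiently transfected with cis-element-driven reporter units report endogenous FoxO activity. After 24 h chemical exposure, reporter mRNA quantified by RT-PCR, fluorescent labeling, HpaI digestion and capillary electrophoresis; bidirectional fit versus DMSO.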
# [18] = ATG_GATA_CIS: Attagene CIS-FACTORIAL HepG2 Assay for human GATA Binding Protein (AID 2282944); details: HepG2 GATA cis-element reporter, Attagene multiplex mRNA; actives raise or lower the signal
# In short: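 Transient MRTU transfection, HepG2, 24 h compound exposure. Total RNA → oligo(dT) RT → PCR → 6-FAM primer extension → HpaI cut → CE. Bidirectional fit vs DMSO.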
# [19] = target: CCAAT/enhancer-binding protein beta (Homo sapiens) (UniProt P17676); assay: ATG_C_EBP_CIS: Attagene CIS-FACTORIAL HepG2 Assay for human CCAAT/Enhancer Binding Protein (C/EBP) beta (AID 2282927); details: HepG2 Attagene cis-factorial transcription factor reporter; actives raise or lower the signal
# Chain of CCAAT/enhancer-binding protein beta (Homo sapiens) (P17676 whole entry, looked up): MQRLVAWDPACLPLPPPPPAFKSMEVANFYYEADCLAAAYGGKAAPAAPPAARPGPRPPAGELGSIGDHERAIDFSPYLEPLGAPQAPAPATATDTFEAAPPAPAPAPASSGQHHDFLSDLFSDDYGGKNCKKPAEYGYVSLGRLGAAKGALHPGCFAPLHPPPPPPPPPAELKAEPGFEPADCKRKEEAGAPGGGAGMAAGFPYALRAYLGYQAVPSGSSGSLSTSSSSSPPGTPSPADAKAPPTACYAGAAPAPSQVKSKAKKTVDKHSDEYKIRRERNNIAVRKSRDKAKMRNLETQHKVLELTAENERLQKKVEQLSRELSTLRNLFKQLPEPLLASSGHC
# In short: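 HepG2 transiently transfected with multiplexed reporter units under cis-regulatory promoters reporting endogenous C/EBPb activity. After 24 h exposure, reporter mRNA assayed by RT-PCR, fluorescent labelling, HpaI digestion and capillary electrophoresis; bidirectional fitting versus DMSO.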
# [20] = APR_HepG2_NuclearSize_72hr: Apredica 72-hour HepG2 Assay for Nuclear Size (AID 2282925); details: high-content imaging, actives raise or lower the signal
# In short: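 HepG2 cells dosed 72 h at 0.39–200 uM (10 concentrations, duplicate) in 0.5% v/v DMSO final. Fixed, Hoechst 33342-stained nuclei imaged; nuclear diameter measured by automated image analysis. Bidirectional fit versus DMSO.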
structure (smiles),measurement,setting,value
S=P(N1CC1)(N1CC1)N1CC1,outcome,[1],inactive
same,outcome,[2],inactive
same,AC50,[3],157 µM (active)
same,outcome,[3],inactive
same,outcome,[4],inactive
same,outcome,[5],inactive
same,outcome,[6],inactive
same,outcome,[7],inactive
same,outcome,[8],inactive
same,outcome,[9],inactive
same,outcome,[10],inactive
same,outcome,[11],inactive
same,outcome,[12],inactive
same,outcome,[13],inactive
same,outcome,[14],inactive
same,outcome,[15],inactive
same,outcome,[16],inactive
same,outcome,[17],inactive
same,outcome,[18],inactive
Cc1cccc(O)c1C,outcome,[1],inactive
same,outcome,[19],inactive
same,outcome,[2],inactive
same,outcome,[3],inactive
same,outcome,[4],inactive
same,outcome,[5],inactive
same,outcome,[6],inactive
same,outcome,[7],inactive
same,outcome,[8],inactive
same,outcome,[9],inactive
same,outcome,[10],inactive
same,outcome,[11],inactive
same,outcome,[13],inactive
same,AC50,[14],59.3 µM (active) and 59.6 µM (active)
same,outcome,[15],inactive
same,outcome,[16],inactive
same,outcome,[17],inactive
same,outcome,[18],inactive
C[Si](C)(C)C(F)(F)C(F)(F)C(F)(F)F,outcome,[1],inactive
same,outcome,[2],inactive
same,outcome,[3],inactive
same,outcome,[4],inactive
same,outcome,[5],inactive
same,outcome,[6],inactive
same,outcome,[7],inactive
same,outcome,[8],inactive
same,outcome,[9],inactive
same,outcome,[10],inactive
same,outcome,[11],inactive
same,outcome,[13],inactive
same,outcome,[14],inactive
same,outcome,[15],inactive
same,outcome,[16],inactive
same,outcome,[17],inactive
same,outcome,[18],inactive
CC(=O)c1ccccc1,outcome,[20],inactive
same,outcome,[1],inactive
same,outcome,[2],inactive
same,outcome,[3],inactive
same,outcome,[4],inactive
same,outcome,[5],inactive
same,outcome,[6],inactive
same,outcome,[7],inactive
same,outcome,[9],inactive
same,outcome,[10],inactive
same,outcome,[11],inactive
same,outcome,[13],inactive
same,outcome,[14],inactive
same,outcome,[15],inactive
same,outcome,[16],inactive
same,outcome,[17],inactive
same,outcome,[18],inactive
Cc1nc(-c2ccccn2)ncc1C(=O)Nn1cc(C)c2cc(F)ccc21,outcome,[20],inactive
same,outcome,[1],inactive
same,outcome,[2],inactive
same,outcome,[3],inactive
same,outcome,[5],inactive
same,outcome,[6],inactive
same,outcome,[7],inactive
same,outcome,[8],inactive
same,outcome,[9],inactive
same,outcome,[10],inactive
same,outcome,[11],inactive
same,outcome,[13],inactive
same,outcome,[14],inactive
same,outcome,[15],inactive
same,outcome,[16],inactive
same,outcome,[17],inactive
same,outcome,[18],inactive
CCCCOC(=O)c1ccccc1,outcome,[20],inactive
same,outcome,[1],inactive
same,outcome,[2],inactive
same,outcome,[3],inactive
same,outcome,[5],inactive
same,outcome,[6],inactive
same,outcome,[7],inactive
same,outcome,[8],inactive
same,outcome,[9],inactive
same,outcome,[10],inactive
same,outcome,[11],inactive
same,outcome,[12],inactive
same,outcome,[13],inactive
same,outcome,[14],inactive
same,outcome,[15],inactive
same,outcome,[16],inactive
same,outcome,[17],inactive
same,outcome,[18],inactive
CCCCCCCC1CCC(=O)O1 (stereo not drawn),outcome,[19],inactive
same,outcome,[2],inactive
same,outcome,[3],inactive
same,outcome,[4],inactive
same,outcome,[6],inactive
same,outcome,[7],inactive
same,outcome,[8],inactive
same,outcome,[9],inactive
same,outcome,[10],inactive
same,outcome,[11],inactive
same,outcome,[12],inactive
same,outcome,[13],inactive
same,outcome,[14],inactive
same,outcome,[15],inactive
same,outcome,[16],inactive
same,outcome,[17],inactive
same,outcome,[18],inactive
